Experimental data published in the supplement of paper PMC7858590.

Tested on: human monocyte-derived macrophages (polarized)
Assay: cell shape (eccentricity) Z-score vs DMSO control; higher = more elongated, M2-like morphology
Settings: 5 µM; 24 h; macrophage state: M1-polarized (IFNg + TNFa), cytokines present during treatment
Protocol: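 Primary-screen hits were rescreened on polarized hMDMs with the differentiating cytokines (IL-4 + IL-13 or IFNg + TNFa) kept in the medium during treatment with compound at 5 uM for 24 h. The eccentricity Z-score vs DMSO wells is averaged over experiments.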

Row | SMILES | cell shape (Z-score)
1 | COc1cccc2c1C(=O)c1c(O)c3c(c(O)c1C2=O)C[C@@](O)(C(=O)CO)C[C@@H]3O[C@H]1C[C@H](N)[C@H](O)[C@H](C)O1 | 22
2 | O=c1cc(-c2ccc(O)cc2)oc2cc(O)cc(O)c12 | 0.0357
3 | COc1ccc(OC)c(-c2nnc3n2N=C(c2ccc(OC)c(OC)c2)CS3)c1 | 13.8
4 | Cc1cc(Nc2nc(N[C@@H](C)c3ncc(F)cn3)ncc2Cl)[nH]n1 | 10.1
5 | O=C(/C=C/c1ccccc1)c1ccc(O)cc1 | 8.35
6 | CC1=C(/C=C/C(C)=C/C=C/C(C)=C/C(=O)O)C(C)(C)CCC1 | 7.03
7 | Cc1c(-c2ccnc(Nc3ccc(N4CCNCC4)cc3)n2)sc(=O)n1C | 7.79
8 | Cc1onc(-c2ccccc2Cl)c1C(=O)N[C@@H]1C(=O)N2[C@@H]1SC(C)(C)[C@@H]2C(=O)O | -5.49
9 | COc1ccc([C@H]2CNC(=O)C2)cc1OC1CCCC1 | -2.33
10 | O=C(Nc1ccncc1)c1cc([N+](=O)[O-])ccc1Cl | 5.38
11 | CN(C)CCC=C1c2ccccc2COc2ccccc21 | -7.17
12 | COc1cc(Nc2ncc(F)c(Nc3ccc4c(n3)NC(=O)C(C)(C)O4)n2)cc(OC)c1OC | -14.9
13 | C=C[C@@]1(C)CC(=O)[C@]2(O)[C@@]3(C)[C@@H](O)CCC(C)(C)[C@@H]3[C@H](O)[C@H](OC(C)=O)[C@@]2(C)O1 | -1.28
14 | Cn1c2ccccc2c2c3c(c4c5ccccc5n(CCC#N)c4c21)CNC3=O | 4.83
15 | c1ccc(-c2[nH]ncc2-c2ccnc3ccccc23)nc1 | 2.26
16 | COc1ccc(-c2cc(=O)c3c(O)cc(O)cc3o2)cc1O | 3.77
